In PubChem BioAssay one finds inhibition data, which are given here for 40 compounds.

SMILES strings stand for the structures. Unmarked numbers belong to inactive results. How the calls were made is not given here.

This test deals with Pantothenate synthetase (Mycobacterium tuberculosis (strain ATCC 25618 / H37Rv)) (UniProt P9WIL5). The test is described as follows: Recombinant Mtb pantothenate synthetase (PanC) inhibitors, coupled enzyme, confirmatory (AID 375).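 Further: 0% = full reaction with vehicle and 100% = no enzyme background.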 As to conditions: coupled enzyme assay; at 10 µM, stronger effect = higher value.
Sequence of Pantothenate synthetase (Mycobacterium tuberculosis (strain ATCC 25618 / H37Rv)) (P9WIL5 whole entry, looked up): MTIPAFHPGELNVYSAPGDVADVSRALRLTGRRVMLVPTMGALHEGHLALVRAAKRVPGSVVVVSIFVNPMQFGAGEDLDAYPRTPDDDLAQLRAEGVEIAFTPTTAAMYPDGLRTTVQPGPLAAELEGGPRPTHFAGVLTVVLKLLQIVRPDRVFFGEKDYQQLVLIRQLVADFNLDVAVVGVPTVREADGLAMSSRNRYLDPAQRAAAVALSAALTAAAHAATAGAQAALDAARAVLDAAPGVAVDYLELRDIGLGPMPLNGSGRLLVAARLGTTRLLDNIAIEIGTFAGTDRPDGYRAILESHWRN
With `COc1cccc(-c2nc3n(n2)C(c2cccs2)C(C(=O)Nc2cccnc2)=C(C)N3)c1` (stereo not given), the inhibition is 0%.
The figure for `CC(=O)N(CCN(C(C)=O)c1ccccc1)c1ccccc1` is 0%.
As for `CCCNS(=O)(=O)c1ccc(OCC(=O)NCc2ccc3c(c2)OCO3)cc1`, the inhibition was 2%.
`CN(C)C(=O)c1ccc(COc2ccccc2Br)o1`: the inhibition is 0%.
On to `O=C(Nc1ccc2c(c1)OCCO2)C1CCCN1S(=O)(=O)c1cccc2cccnc12` (stereo not given), for which the inhibition is 0%.
In the case of `CN(CC(=O)Nc1sccc1C#N)C1CCCCC1`, the inhibition was 0%.
As for `Cc1ccc(S(=O)(=O)c2cc3c(=O)n4ccccc4nc3n(CC3CCCO3)c2=N)cc1C` (stereo not given), the inhibition is 0%.
With `Cn1nc(CC(=O)Nc2ccc(N3CCN(C(=O)OC(C)(C)C)CC3)cc2)c2ccccc2c1=O`, the inhibition was 0%.
Next, `CN(C)c1ccc(C=Nc2ccc(N(C)C)cc2)cc1`: 0%; `CS(=O)(=O)N(CC(=O)N1CCc2ccccc2C1)c1ccc2c(c1)OCO2`: 0%.
Next, `NC(=O)C1CCN(c2nc(-c3ccccc3)nc3ccccc23)CC1`: 0%; `CC(C)Nc1ncnc2c1cnn2-c1ccccc1`: 0%.
Regarding `CCOC(=O)C1=C(NC#N)OC(C)=C(C)C1c1ccc(O)cc1` (stereo not given), the inhibition was 0%.
Take `CCOC(=O)C(C)(C)Sc1nc2c(cnn2-c2ccc(Cl)cc2)c(=O)[nH]1`: the inhibition is 0%.
Turning to `COc1ccc(NC(=O)Nc2cc(C)ccc2OC)cc1`, the inhibition was 0%.
Turning to `CC(=O)N1CCN(c2ccc(N=Cc3c(O)n(Cc4ccccc4)c(=O)[nH]c3=O)cc2)CC1`, the inhibition was 0%.
For the compound `CC(C)(C)n1nnnc1C(c1ccccc1)N1CCc2ccccc2C1` (stereo not given), the inhibition is 0%.
Next, `CC(C)=CCSc1nnc(CCNC(=O)OC(C)(C)C)o1`: 3%; `CCn1c(C(=O)N2CCC(C(=O)NCc3ccc4c(c3)OCO4)CC2)cc2sccc21`: 0%.
`COc1cc(C(=O)OCC(=O)N(C)Cc2ccccc2)cc(OC)c1OC`: the inhibition is 0%.
As to `CCCOc1nc(N)c(C#N)c(-c2ccccc2F)c1C#N`, the inhibition is 4%.
Next, `c1ccc(Cc2nn3c(Cn4cnc5ccccc54)nnc3s2)cc1`: 4%.
`Cc1nnc(NCCc2ccccc2)n(N)c1=O`: the inhibition was 5%.
Next, `CCOC(=O)C1=C(C)Nc2nnnn2C1c1ccc(OC)c(Br)c1` (stereo not given): 1%.
The figure for `O=C(COC(=O)c1ccccc1Oc1ccccc1)NC1CCS(=O)(=O)C1` (stereo not given) is 0%.
Take `Cc1ccc2nc(NC(=O)CN(C)S(=O)(=O)c3cccc4nsnc34)sc2c1`: the inhibition was 0%.
The figure for `CCOCCCNC(=O)CS(=O)(=O)Cc1nc(-c2cccc(OC)c2)oc1C` is 0%; for `COc1cc(C(=O)Nc2ccc3c(c2)C(=O)N(CCC(=O)O)C3=O)cc(OC)c1OC` it is 0%; for `CCCN1CCN(C(=O)Cn2c(=O)oc3cc(S(=O)(=O)NCc4ccccc4)ccc32)CC1` it is 3%.
The figure for `CCc1ccccc1NC(=O)CSC1=C(C#N)C(c2ccc(O)c(OC)c2)C2=C(CCCC2=O)N1` (stereo not given) is 6%; for `COc1ccc(-c2noc(COc3ccc4ccccc4c3Br)n2)cc1OC` it is 6%; for `O=C(CCn1c(=S)[nH]c2ccccc2c1=O)NCC1CCCO1` (stereo not given) it is 4%.
For `NC(N)=NC(=O)c1nc(Cl)c(N)nc1N`, the inhibition was 0%.
With `CCc1ccc(N2CC34C=CC(O3)C(C(=O)OC)C4C2=O)cc1` (stereo not given), the inhibition was 0%.
`O=C(CN1CCOCC1)N1CCN(C(=O)CN2CCOCC2)CC1`: the inhibition is 6%.
Next, `COc1cc([C@@H]2c3cc4c(cc3[C@H](O)[C@H]3COC(=O)[C@H]23)OCO4)cc(OC)c1OC`: 0%; `COC(=O)c1ccc(N2C(=O)CC(N3CCN(C(=O)c4ccco4)CC3)C2=O)cc1` (stereo not given): 0%.
As for `O=C(O)C1CSC2c3ccccc3C(=O)N12` (stereo not given), the inhibition is 0%.
As to `COc1ccc(OCCCC(=O)Nc2nncs2)cc1`, the inhibition was 0%.
Next, `COc1cccc(NC(=O)N[C@@H](Cc2ccccc2)C(=O)O)c1`: 0%.
